Test: qHTS drug screen for cell cycle checkpoint inhibitors in PARPi-resistant BRCA-mutant ovarian cancer cell lines. (AID 1963452)
Conditions: PEO1/OlaR viability, CellTiter-Glo luminescence, 96 h; measured here: PEO4 Z-AUC; stronger effect = lower value
Procedure, shortened: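 PEO1, PEO4 and PEO1/OlaR ovarian cancer cells, 600 per well, exposed 96 h at 37C to a dilution series. Viability read by CellTiter-Glo luminescence, normalized to DMSO and empty wells; activity summarized as Z-AUC.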

Compound | Z-AUC
CC(=O)N[C@H]1CSSC[C@@H](C(N)=O)NC(=O)[C@H](C(C)C)NC(=O)[C@H](C)NC(=O)[C@H](Cc2cnc[nH]2)NC1=O | -0.422
O=C1S/C(=C\c2ccc(OCc3cccc(B(O)O)c3)cc2)C(=O)N1Cc1ccc(F)cc1 | 0.814
O=C(O)/C(S)=C/c1ccc(I)cc1 | 0.789
O=c1ncccn1[C@@H]1O[C@H](CO)[C@@H](O)[C@H]1O | -1.39
CC(C)OC(=O)[C@H](C)N[P@](=O)(OC[C@H]1O[C@@H](n2ccc(=O)[nH]c2=O)[C@](C)(F)[C@@H]1O)Oc1ccccc1 | 0.765
Cc1nc(C)c(CN2CCN(C(c3ccc(F)cc3)c3ccc(F)cc3)CC2)nc1C | 1.05
C=C1/C(=C/C=C2\CCCC3(C)[C@@H]([C@H](C)/C=C/C=C/C(O)(CC)CC)CC[C@@H]23)C[C@@H](O)C[C@@H]1O (some centres undefined) | -0.444
Nc1cccc2c1CN([C@H]1CCC(=O)NC1=O)C2=O | 1.07
C[C@H]1CN(C2COC2)CCN1c1ccc(Nc2cc(-c3ccnc(N4CCn5c(cc6c5CC(C)(C)C6)C4=O)c3CO)cn(C)c2=O)nc1 | 0.518
CN(CCOc1ccc(-c2ccc3c(c2)OCO3)cc1C(C)(C)C)CC(=O)O | 1.29
C=CC(=O)N1C[C@H](Nc2ncnc3[nH]ccc23)CC[C@@H]1C | -0.666
COc1cc(-c2cn(C)c(=O)c3cnccc23)cc(OC)c1CN(C)C | 0.614
CC(C)(CO)n1cc(C(=O)c2cncc(NC(=O)Cc3ccc(Cl)cn3)c2)c2cnc(N)nc21 | 0.771
CCn1c(=O)c2c(nc(/C=C/c3ccc(OC)c(OC)c3)n2C)n(CC)c1=O | 0.882

From PubChem BioAssay (NCATS)
